KCNQ2 inh: rat KCNQ2 potassium channel inhibitors, primary screen, cell-based, CHO-K1, FluxOR thallium flux, B-score. Potassium voltage-gated channel subfamily KQT member 2 (Rattus norvegicus), O88943. 20 min; active compounds read low. B-score at 10 µM. 310,000 compounds, 1.1% hits. AID 2156, 2009;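 active = fluorescence ratio B-score at most minus 3 library SDs, with starting brightness B-score within 2 library SDs, cut at about -5.5 in these data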
Target sequence (O88943 whole entry, looked up): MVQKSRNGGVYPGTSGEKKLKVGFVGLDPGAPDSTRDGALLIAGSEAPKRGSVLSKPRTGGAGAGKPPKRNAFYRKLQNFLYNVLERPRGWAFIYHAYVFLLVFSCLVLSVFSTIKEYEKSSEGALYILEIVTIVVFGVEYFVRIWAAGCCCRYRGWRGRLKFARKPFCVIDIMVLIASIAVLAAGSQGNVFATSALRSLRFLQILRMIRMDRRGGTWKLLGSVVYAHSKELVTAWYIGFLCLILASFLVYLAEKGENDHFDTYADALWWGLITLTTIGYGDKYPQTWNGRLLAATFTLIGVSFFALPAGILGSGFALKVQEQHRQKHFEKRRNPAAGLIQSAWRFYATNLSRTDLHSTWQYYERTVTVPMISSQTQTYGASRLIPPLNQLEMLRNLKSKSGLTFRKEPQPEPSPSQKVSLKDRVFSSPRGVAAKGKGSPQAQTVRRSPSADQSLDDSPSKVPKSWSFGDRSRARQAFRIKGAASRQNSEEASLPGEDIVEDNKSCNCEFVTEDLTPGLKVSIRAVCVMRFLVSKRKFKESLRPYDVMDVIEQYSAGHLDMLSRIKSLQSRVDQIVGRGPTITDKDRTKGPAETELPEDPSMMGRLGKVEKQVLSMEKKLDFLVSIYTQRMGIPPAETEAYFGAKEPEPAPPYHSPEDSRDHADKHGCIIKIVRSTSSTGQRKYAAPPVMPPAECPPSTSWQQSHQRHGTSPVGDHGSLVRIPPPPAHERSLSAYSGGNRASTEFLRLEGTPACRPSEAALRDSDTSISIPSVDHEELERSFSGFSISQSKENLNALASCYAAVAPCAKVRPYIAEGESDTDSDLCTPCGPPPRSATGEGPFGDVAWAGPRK
KCNQ2 pot: potentiators of rat KCNQ2 potassium channel. Potassium voltage-gated channel subfamily KQT member 2 (Rattus norvegicus), O88943. CHO-K1 KCNQ2, FluxOR thallium flux fluorescence; active compounds read high. B-score at 10 µM. 310,000 compounds, 0.54% hits;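 active = fluorescence ratio B-score at least 3 SD of library B-scores, with initial fluorescence B-score within 3 of them, cut at about 5.3 in these data; same plate scores as AID 2156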;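 note: B-score of peak minus minimum over baseline fluorescence ratio after K+ and Tl+ stimulus; positive B-score means potentiation of KCNQ2 with more thallium influx and brighter signal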
KCNQ2 block conf: rat KCNQ2 potassium channel inhibitors, confirmation, cell-based, thallium flux. shares compounds with KCNQ2 inh. KCNQ2-expressing cells, inhibition; active compounds read low. activity change, negative = inhibition, % at 10 µM. 1,000 compounds, 57% hits;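 note: 0% = vehicle wells and values are ratio percent relative to vehicle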
KCNQ1 spec: human KCNQ1 channel inhibition, counter-screen for KCNQ2 inhibitor project, cell-based, FluxOR thallium flux | shares compounds with KCNQ2 inh | KCNQ1-expressing cells, FluxOR thallium flux fluorescence; active compounds read low | activity change, negative = inhibition, % at 10 µM | 1,000 compounds, 15% hits;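 active = activity change at least 3 SD of negative controls below their mean in both duplicate wells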;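 note: CHO cells stably transfected with KCNQ1 and depolarized by potassium stimulus; peak minus minimum fluorescence over baseline after thallium addition; 0% = vehicle negative control and -100% = blank without thallium stimulus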
CHO parental ctr: thallium flux change in parental CHO cells, counter-screen for KCNQ2 inhibitor project | shares compounds with KCNQ2 inh | 1,000 compounds, 14% hits | activity change, % at 10 µM | active compounds read low | AID 493029, 2011;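 note: 0% = vehicle negative controls with stimulus buffer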
KCNQ2 inh confirm: rat KCNQ2 channel inhibitors, confirmation, cell-based, automated patch clamp, single concentration; shares compounds with KCNQ2 inh; KCNQ2-expressing cells, automated patch clamp current; calls only at 10 µM; 550 compounds, 49% hits; AID 588531, 2011
Numbers without * were called inactive; i = inactive; · = not tested or not shown; + = active, no number. Only some compounds are listed: those with a hit (about 1.6% of all), similar ones and a draw of the others. Unless noted, the rule behind the calls is not given here.

SMILES | KCNQ2 inh | KCNQ2 pot | KCNQ2 block conf | KCNQ1 spec | CHO parental ctr | others
CCCCn1c(SCC(=O)N(C)C2CCS(=O)(=O)C2)nc2cc(S(N)(=O)=O)ccc21 (centres undefined) | i | 1.14 | · | · | ·
COc1cc(-c2cc(C(=O)Nc3ccc(O)cc3)c3ccccc3n2)cc(OC)c1OC | -7.67* | -7.67 | -29.5%* | i | i | KCNQ2 inh confirm=+
COc1ccc(O)c(/C=N/NC(=O)c2cc(=O)[nH]c3ccccc23)c1 | i | · | · | · | ·
CCN(CC)S(=O)(=O)c1ccc(N2CCOCC2)c(NC(=O)c2cccc3ccccc23)c1 | i | · | · | · | ·
Cc1oc(CC(C)C)cc1C(=O)Nc1cccc2ccccc12 | -7.74* | -7.74 | i | i | i
COCCCNC(=O)c1ccc(OC)c(OC2CCN(C(C)C)CC2)c1 | i | 0.15 | · | · | ·
CCCCNC(=O)CNC(=S)N(Cc1ccc(C)cc1)Cc1ccco1 | i | 0.59 | · | · | ·
Oc1ccc(C(c2nnnn2CCc2ccccc2)N2CCN(c3nc4ccccc4s3)CC2)cc1 (centres undefined) | i | · | · | · | ·
c1ccc(-c2noc(-c3ccccc3-c3ccccc3)n2)cc1 | -8.63* | -8.63 | -24.0%* | i | i | KCNQ2 inh confirm=i
CC(C)(C)n1nnnc1C(c1ccc(F)cc1)N(Cc1ccc(F)cc1)Cc1ccco1 (centres undefined) | -10.6* | -10.6 | -30.5%* | i | i | KCNQ2 inh confirm=i
COc1ccccc1C(=O)Nc1ccc(S(=O)(=O)N2CCCCC2)cc1 | i | 0.57 | · | · | ·
CN(C)CCOc1ccccc1Cc1ccccc1 | i | 0.7 | · | · | ·
Cc1ccccc1NC(=O)/C=C/c1ccc([N+](=O)[O-])s1 | -5.73* | -5.73 | · | · | ·
C=CCn1c(NCc2c[nH]c3ccccc23)nc2ccccc21 | -10* | -10 | -29.5%* | i | i | KCNQ2 inh confirm=+
O=C(COc1ccc(-c2ccccc2)cc1)NNC(=O)NC1CCCCC1 | i | 1.16 | · | · | ·
COC(=O)c1ccc(NC(=O)C2CC3CCC2C3)cc1 (centres undefined) | i | 1.25 | · | · | ·
COc1ccc(/C=C2\C(=O)c3ccccc3OC2c2ccccc2)cc1 (centres undefined) | i | · | · | · | ·
Cc1ccc(S(=O)(=O)N(C)c2ccccc2C(=O)N2CCOCC2)cc1 | i | 0.35 | · | · | ·
Cc1[nH]c2ccccc2c1C(=O)CSC(=S)N1CCOCC1 | i | · | · | · | ·
COc1ccc([N+](=O)[O-])c(S(=O)(=O)c2ccccc2)n1 | -7.49* | -7.49 | -28.5%* | i | i | KCNQ2 inh confirm=+
CCOC(=O)C1=C(C)NC(=O)NC1c1cn(-c2ccccc2)nc1-c1cccs1 (centres undefined) | i | · | · | · | ·
COc1ccccc1CNC(=O)C(NS(=O)(=O)c1cccc2nsnc12)C(C)C (centres undefined) | i | · | · | · | ·
CCOc1ccccc1NC(=O)c1ccccc1-c1nc(-c2ccccc2)no1 | i | · | · | · | ·
COc1ccc(/C=C/CN2CCCC(CO)(Cc3cccc(Cl)c3)C2)cc1 (centres undefined) | -6.79* | -6.79 | -23.0%* | i | i | KCNQ2 inh confirm=i
